Experimental data published in the OligoGym collection.

target: FNBP1L; assay: pooled miR-30 sensor sort-seq; sequence = guide strand; details: shRNA
Also: reference of the scale not given here.

| Sequence | sensor-assay potency score (higher = more potent) |
| --- | --- |
| TAATGTAGAGAACTTCACCTTC | -0.0833 |
| TATGATTCAAATAACACTGGGA | 0.483 |
| TGACTTTTGACAATAGTCCTTT | -0.217 |
| TTTCTCTAGAGTTACATCTATG | -0.933 |
| TAACTTTGCGTTCTGAGTCAGC | -0.716 |
| TAATTCACCATACACTCTGTGC | -0.622 |
| TTGTCTAAGCTGTCGAACTGAT | -0.84 |
| TAAGCTGTCGAACTGATCCCAC | 0.0926 |
| TTCTGCTACAACTTCTCGCTGT | 0.673 |
| TTCATCATCAAACTCATTGTGG | 0.113 |

target: FNBP1; assay: as above; details: shRNA

| Sequence | sensor-assay potency score (higher = more potent) |
| --- | --- |
| TTTACTAGATTCAAGCTGCTTC | 0.524 |
| TATACTTGTATTCTTCTTCCTC | 0.713 |
| ATCTCTTTGATCCATCTCCTTC | -0.792 |
| TTTGGTGACGTATTTGAGCTTG | 0.00299 |
| TTTATAAGCTTCTATTACCAGC | -0.679 |
| TAAGCTTCTATTACCAGCTGTG | 0.175 |
| TTTATTTAACTCATCGACTTTC | -0.243 |
| TAACTCATCGACTTTCTGCTGC | 0.71 |
| TAGAATTAGTGCAACACACATA | -0.218 |
| TTTCTGGGTCTCTACTCGCAGT | -1.12 |

target: FNDC5; assay: as above; details: shRNA

| Sequence | sensor-assay potency score (higher = more potent) |
| --- | --- |
| TTGTAGTGCAGCCTCCTTCATC | -0.884 |
| TAGCCAGAGCTGCTCTTCCTGT | -1.11 |
| TTGGTCTGAAAGACACAGCTTG | -0.175 |
| TTGAGAGCTCTTGTAGACCGGA | 0.301 |
| TTTTCCTTGTTGTTATTGGGTT | -0.634 |
| TTTTTCCTTGTTGTTATTGGGT | -0.666 |
| TTGATGATGTCATACTGGCGGC | -0.843 |
| TTGAAGAGCACAGGCTCGCTGG | -0.67 |
| TTATTGGGTTCATTGTCCTTGA | -0.801 |
| TTCCTAAATAAATTGGACCAGT | -0.788 |
| TTGTCCAAGCTAGCATTTCTGA | -1.26 |
| TACCTCATCTTTGTTCTTGGAG | 0.567 |

target: FNTB; assay: as above; details: shRNA

| Sequence | sensor-assay potency score (higher = more potent) |
| --- | --- |
| TTCTGTAGAAAGTATGTAGTGG | 0.598 |
| TAGAAAGTATGTAGTGGCCTGG | -0.497 |
| TACTGAAGAAGCTTCTCTCTGT | 0.515 |
| TTAAGCTCCTCAAAACCTGGGA | -0.317 |
| TCCTCCTTCAAATCGCATCTGC | -0.214 |
| TCATCTAGCAGTTCCAAGCTGT | 0.0729 |
| TCATGCAACATGGCTCCGCTGC | -1.29 |
| ATCTGTAGCCACTATCTGGGGG | -0.8 |
